The source of these data is PubChem BioAssay.

The nature of experiment [1]: rapamycin-like changes in RPL19A-GFP expression – cell-based, S. cerevisiae, multiplex flow cytometry, primary screen (AID 1862).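 Note: lower values mimic rapamycin by blocking the RPL19A rise seen in DMSO cells.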 The settings on record: S. cerevisiae RPL19A-GFP strain, flow cytometry fluorescence, 3 h; at 10 µM; stronger effect = lower value.
The nature of experiment [2]: TOR pathway GLN3 branch reporter MEP2-GFP changes – S. cerevisiae, multiplex flow cytometry, primary screen (AID 1867;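 active = GFP response, as percent of the DMSO control, above the screen-wide mean plus 3 SD, about 139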;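 note: median GFP channel fluorescence of barcode-gated MEP2-GFP cells measured by flow cytometry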). The note with it: S. cerevisiae MEP2-GFP strain, 3 h, at 10 µM, stronger effect = higher value, 100% means same as DMSO wells.
Experiment [3] in a line: TOR pathway RTG branch CIT2 reporter changes – S. cerevisiae, GFP fusion, multiplex flow cytometry, primary screen (AID 1870;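 active = percent response above a set limit, the screen-wide mean plus 3 SD, cut at about 130% in these data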;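 note: barcoded CIT2-GFP strain pooled with four other GFP strains with rapamycin as positive control; median GFP fluorescence per well over plate mean of DMSO wells so 100% = DMSO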). The note with it: S. cerevisiae CIT2-GFP expression, 3 h, at 10 µM, stronger effect = higher value.
A short description of experiment [4]: TOR pathway LAP4-GFP level changes – S. cerevisiae, multiplex flow cytometry, primary screen (AID 1873;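 active = GFP signal, as percent of the solvent control, above the screen mean plus 3 SD, about 149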). The settings on record: S. cerevisiae LAP4-GFP expression, 3 h, at 10 µM, stronger effect = higher value.
Experiment [5] in a line: yeast AGP1-GFP level changes, GLN3 branch – cell-based, multiplex flow cytometry, S. cerevisiae, primary screen (AID 1887;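 active = GFP signal above the screen-wide mean plus 3 SD, that is over about 124.5% of the solvent control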;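 note: AGP1-GFP fusion strain of S. cerevisiae within a five-strain barcoded multiplex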). The note with it: 3 h, at 10 µM, stronger effect = higher value.
Experiment [6] can be described thus: reduced mouse 2C T cell binding to pMHC/ICAM-1 vesicles – MLPCN validation set, flow cytometry, LFA-1/ICAM-1 modulator project, pilot screen (AID 2523;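 active = response below a set limit, under 55% cells CD8-positive and vesicle-bound, and CD8 cells' 90th-percentile brightness under 279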;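 for vesicle binding response: mean PE anti-B7-1 fluorescence of CD8+ cells relative to row control; 100% = QL9-loaded vesicles with DMSO vehicle in the same plate row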). The note with it: 2C mouse CD8+ T cells, at 7 µM, stronger effect = lower value; double positive events: measured here: CD8+/vesicle+ event percentage.
In experiment [7] the target is Integrin beta-1 (Homo sapiens) + Integrin alpha-4 (Homo sapiens) (UniProt P13612+P05556). The experiment is described as follows: alpha4beta1 integrin LIBS antibody binding reduction – U937 cells, HUTS-21 mAb, flow cytometry, validation set, VLA-4 allosteric modulator project, pilot screen (AID 2674;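 active = inhibition above 50%, about 3 SD of the validation set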;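 note: antibody binding induced by the VLA-4 ligand LDV present at three times its Kd; 0% = LDV ligand with antibody and no compound and 100% = antibody without LDV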). The note with it: HUTS-21 LIBS mAb binding, at 6.7 µM, stronger effect = higher value, binding induced by LDV ligand.
Integrin beta-1 (Homo sapiens) + Integrin alpha-4 (Homo sapiens), sequence (P05556 whole entry, looked up): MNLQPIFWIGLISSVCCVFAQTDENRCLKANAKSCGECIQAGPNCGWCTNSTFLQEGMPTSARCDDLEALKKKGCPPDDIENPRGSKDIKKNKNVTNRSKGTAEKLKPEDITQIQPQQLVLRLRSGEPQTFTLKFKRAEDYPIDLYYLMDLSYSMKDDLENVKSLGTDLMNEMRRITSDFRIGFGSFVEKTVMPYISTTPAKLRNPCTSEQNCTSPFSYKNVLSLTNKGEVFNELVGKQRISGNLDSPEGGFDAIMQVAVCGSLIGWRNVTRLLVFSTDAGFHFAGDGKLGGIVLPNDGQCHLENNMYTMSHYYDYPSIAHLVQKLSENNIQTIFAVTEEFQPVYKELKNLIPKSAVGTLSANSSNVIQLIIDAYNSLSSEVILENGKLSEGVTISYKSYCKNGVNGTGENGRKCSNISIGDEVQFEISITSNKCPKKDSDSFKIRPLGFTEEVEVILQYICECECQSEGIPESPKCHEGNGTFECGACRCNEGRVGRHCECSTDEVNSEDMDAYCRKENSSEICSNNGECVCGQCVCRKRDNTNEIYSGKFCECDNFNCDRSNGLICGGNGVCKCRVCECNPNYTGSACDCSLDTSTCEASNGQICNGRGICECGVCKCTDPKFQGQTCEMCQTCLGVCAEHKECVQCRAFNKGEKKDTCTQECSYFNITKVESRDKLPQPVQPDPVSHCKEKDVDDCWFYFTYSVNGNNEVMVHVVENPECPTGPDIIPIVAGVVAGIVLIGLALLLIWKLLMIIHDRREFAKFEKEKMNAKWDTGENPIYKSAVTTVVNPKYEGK
Integrin beta-1 (Homo sapiens) + Integrin alpha-4 (Homo sapiens), sequence (P13612 whole entry, looked up): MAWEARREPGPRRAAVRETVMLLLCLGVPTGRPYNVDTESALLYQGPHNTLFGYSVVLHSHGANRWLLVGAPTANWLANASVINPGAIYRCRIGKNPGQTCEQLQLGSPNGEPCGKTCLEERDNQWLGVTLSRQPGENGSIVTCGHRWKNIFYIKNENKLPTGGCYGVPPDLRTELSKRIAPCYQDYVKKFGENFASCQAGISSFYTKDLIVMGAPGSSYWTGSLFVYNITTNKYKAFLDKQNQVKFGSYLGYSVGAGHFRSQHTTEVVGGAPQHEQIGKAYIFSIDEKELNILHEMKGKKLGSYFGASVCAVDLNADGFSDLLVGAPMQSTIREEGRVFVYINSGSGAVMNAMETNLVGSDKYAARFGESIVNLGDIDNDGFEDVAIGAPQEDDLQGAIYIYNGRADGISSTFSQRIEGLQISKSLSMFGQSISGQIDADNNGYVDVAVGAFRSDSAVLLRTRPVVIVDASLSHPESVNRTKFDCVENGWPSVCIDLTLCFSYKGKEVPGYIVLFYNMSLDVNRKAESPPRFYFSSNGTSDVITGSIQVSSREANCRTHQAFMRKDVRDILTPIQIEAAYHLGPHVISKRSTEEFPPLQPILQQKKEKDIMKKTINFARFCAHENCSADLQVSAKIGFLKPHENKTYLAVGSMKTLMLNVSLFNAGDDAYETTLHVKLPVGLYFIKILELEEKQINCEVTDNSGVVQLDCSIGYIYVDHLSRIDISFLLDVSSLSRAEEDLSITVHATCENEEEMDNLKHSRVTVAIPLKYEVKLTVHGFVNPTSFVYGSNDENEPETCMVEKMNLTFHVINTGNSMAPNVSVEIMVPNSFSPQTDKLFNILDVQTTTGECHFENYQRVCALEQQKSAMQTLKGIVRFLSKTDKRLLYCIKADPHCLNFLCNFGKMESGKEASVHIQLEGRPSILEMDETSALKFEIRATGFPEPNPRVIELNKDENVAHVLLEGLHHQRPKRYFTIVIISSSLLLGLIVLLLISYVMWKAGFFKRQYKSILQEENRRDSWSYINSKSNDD

Experiment [8] in a line: calorie-restriction mimetic ROS inhibitors, yeast – validation compound set, pilot screen (AID 2706;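 active = superoxide response below 65% of plate, a cut near 3 SD across the whole screen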;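 note: yeast exposed to compound for one week at 30 degrees C before staining; 100% = mean of all compound wells on the same plate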). The note with it: S. cerevisiae aging, superoxide DHE fluorescence; at 10 µM; stronger effect = lower value.
Experiment [9] concerns the target Beta-adrenergic receptor kinase 1 (Homo sapiens) (UniProt P25098). The experiment in a line: GRK2 binders displacing RNA aptamer, biochemical, validation, human GRK2, bead flow cytometry (AID 488806;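 active = aptamer binding inhibition above 30%, about 3 SD of noise from non-fluorescent compounds; inactive = inhibition at or below 30%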). The settings on record: bead-bound GRK2, FAM-aptamer displacement, at 10 µM, stronger effect = higher value.
The target of experiment [10] is Beta-2 adrenergic receptor (Homo sapiens) (UniProt P07550). The experiment in a line: agonist-induced loss of surface beta2AR – cell-based, FAP fluorogen, flow cytometry, validation set, pilot screen (AID 504459;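 active = percent response above 42, roughly 3 SD of non-fluorescent test compounds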;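 note: agonist-driven loss of surface beta2AR via internalization measured by FAP dye flow cytometry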). The settings on record: Am2.2-beta2AR cells, at 10 µM, stronger effect = higher value.
Beta-2 adrenergic receptor (Homo sapiens), sequence (P07550 whole entry, looked up): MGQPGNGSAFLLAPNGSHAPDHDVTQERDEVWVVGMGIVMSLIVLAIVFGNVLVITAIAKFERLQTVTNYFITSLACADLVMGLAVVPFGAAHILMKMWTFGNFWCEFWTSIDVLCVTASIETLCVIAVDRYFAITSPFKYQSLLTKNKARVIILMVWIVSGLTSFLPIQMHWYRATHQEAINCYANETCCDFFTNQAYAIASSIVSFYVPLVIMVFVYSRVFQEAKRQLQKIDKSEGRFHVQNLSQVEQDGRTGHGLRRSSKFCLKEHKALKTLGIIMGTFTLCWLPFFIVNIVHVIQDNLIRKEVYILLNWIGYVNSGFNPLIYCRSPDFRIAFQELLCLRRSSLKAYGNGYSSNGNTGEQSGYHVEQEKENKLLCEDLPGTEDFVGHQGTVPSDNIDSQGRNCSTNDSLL
In experiment [11] the target is AP-2 complex subunit beta (Homo sapiens) (UniProt P63010). The experiment in a line: beta-arrestin/AP2 interaction blockers – biochemical, validation set, GST-AP2 beads, flow cytometry, pilot screen (AID 504541;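 active = inhibition above 54%, about 3 SD of non-fluorescent compounds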;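 note: AP2 carries R879A mutation and is captured from E. coli lysate; bead-bound FITC arrestin peptide fluorescence measuring arrestin peptide binding to AP2; 0% = DMSO wells and 100% = excess unlabeled arrestin peptide control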). The settings on record: FITC arrestin peptide, at 10 µM, stronger effect = higher value, AP2 beta2 appendage fragment, R879A mutant.
AP-2 complex subunit beta (Homo sapiens), sequence (P63010 whole entry, looked up, the tested form may be a part, one chain of several): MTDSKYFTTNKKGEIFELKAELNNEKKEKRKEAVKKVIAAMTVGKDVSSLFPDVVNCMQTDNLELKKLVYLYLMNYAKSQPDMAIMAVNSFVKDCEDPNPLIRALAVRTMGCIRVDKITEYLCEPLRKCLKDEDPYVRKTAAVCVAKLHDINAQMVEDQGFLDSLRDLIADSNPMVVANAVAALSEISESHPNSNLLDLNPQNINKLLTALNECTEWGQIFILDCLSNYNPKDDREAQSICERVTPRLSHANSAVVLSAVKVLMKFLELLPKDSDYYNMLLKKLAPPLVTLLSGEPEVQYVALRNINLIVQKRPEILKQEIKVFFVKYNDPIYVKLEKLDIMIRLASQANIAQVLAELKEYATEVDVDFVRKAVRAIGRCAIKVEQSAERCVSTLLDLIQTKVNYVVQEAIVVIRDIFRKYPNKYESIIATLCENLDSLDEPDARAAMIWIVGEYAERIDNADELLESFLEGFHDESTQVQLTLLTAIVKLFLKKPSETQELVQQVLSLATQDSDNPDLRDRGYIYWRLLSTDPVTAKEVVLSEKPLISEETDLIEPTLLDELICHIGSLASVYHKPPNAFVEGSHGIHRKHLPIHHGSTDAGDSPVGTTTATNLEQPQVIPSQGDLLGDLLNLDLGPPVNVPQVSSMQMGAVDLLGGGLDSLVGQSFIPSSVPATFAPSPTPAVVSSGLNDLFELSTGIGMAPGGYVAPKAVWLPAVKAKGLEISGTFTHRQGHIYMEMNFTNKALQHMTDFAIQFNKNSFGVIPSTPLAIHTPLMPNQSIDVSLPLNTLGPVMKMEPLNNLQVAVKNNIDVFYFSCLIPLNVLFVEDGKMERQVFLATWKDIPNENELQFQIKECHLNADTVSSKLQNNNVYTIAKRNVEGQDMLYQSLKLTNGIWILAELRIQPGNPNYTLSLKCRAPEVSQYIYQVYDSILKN
Experiment [12] is described as follows: cytosolic pH regulators acting via V-ATPase – S. cerevisiae, pHLuorin, HTS validation (AID 504600; in the data active = response above about 15%;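 note: plate controls were DMSO for no effect and reference compound for full effect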). The settings on record: V-ATPase proton transport, at 10 µM, stronger effect = higher value.
In experiment [13] the test system is anti-desmoglein-3 scFv antibody binding to human DSG3. The experiment is described as follows: blockers of pathogenic pemphigus antibody–desmoglein-3 binding – biochemical, validation compound set, bead-based, flow cytometry, pilot screen (AID 588368;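 active = binding below the plate cutoff, the plate median minus 3 SD, with a reading above zero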;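 note: signal is the median channel fluorescence of bead-bound GFP antibody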). The settings on record: Protein G beads, DSG3-Fc, scFv-GFP binding, at 10 µM, stronger effect = lower value.
Experiment [14] can be described thus: Nile Red efflux blockade in pump-expressing yeast – validation compound set, multiplex, phenotypic, pilot screen (AID 588506;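 active = efflux inhibition above 0.42, the validation set average plus 4 SD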;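 note: Nile Red retained in cells so higher fluorescence means more efflux inhibition; 0 = negative control wells and 1 = enniatin B 25 µM full block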). The note with it: S. cerevisiae pump-expressing triplex, Nile Red efflux flow cytometry; at 10 µM; stronger effect = higher value; the pumps come from Candida albicans.
Experiment [15] deals with ATP-binding cassette sub-family B member 6 (Homo sapiens) (UniProt Q9NP58). The experiment in a line: blockers of ABCB6-driven porphyrin uptake – K562-ABCB6 cells, flow cytometry, validation set, pilot screen (AID 588550;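 active = inhibition above the screen-wide mean plus 3 SD, about 51%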;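 note: 0% = DMSO wells and 100% = benzethonium chloride 70 µM positive control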). The note with it: K562-ABCB6 porphyrin accumulation, 1 h, at 10 µM, stronger effect = higher value.
ATP-binding cassette sub-family B member 6 (Homo sapiens), sequence (Q9NP58 whole entry, looked up): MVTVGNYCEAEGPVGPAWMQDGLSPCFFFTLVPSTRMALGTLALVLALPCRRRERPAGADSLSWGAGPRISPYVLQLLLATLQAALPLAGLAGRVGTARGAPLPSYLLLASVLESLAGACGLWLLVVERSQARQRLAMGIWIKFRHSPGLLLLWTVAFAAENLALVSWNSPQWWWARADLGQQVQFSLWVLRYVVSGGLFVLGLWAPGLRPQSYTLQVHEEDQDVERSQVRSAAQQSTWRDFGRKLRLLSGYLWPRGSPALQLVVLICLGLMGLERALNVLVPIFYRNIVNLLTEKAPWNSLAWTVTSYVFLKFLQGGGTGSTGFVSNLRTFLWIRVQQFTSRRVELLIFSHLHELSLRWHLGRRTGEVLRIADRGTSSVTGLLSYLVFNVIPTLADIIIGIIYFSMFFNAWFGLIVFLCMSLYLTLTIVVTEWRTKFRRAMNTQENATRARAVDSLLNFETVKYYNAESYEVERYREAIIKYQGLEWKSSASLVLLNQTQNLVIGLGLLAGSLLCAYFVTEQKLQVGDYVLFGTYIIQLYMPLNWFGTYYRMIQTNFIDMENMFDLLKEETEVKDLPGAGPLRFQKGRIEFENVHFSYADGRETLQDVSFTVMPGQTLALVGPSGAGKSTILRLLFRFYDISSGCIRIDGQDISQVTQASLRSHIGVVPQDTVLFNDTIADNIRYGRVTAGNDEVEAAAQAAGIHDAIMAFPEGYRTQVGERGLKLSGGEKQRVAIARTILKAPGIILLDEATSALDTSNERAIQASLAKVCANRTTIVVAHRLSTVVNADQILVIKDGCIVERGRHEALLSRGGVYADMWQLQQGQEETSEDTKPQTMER
The nature of experiment [16]: AML differentiation inducers, ER-HoxA9 marrow cells – cell-based, GFP/MAC1 double positive, flow cytometry, validation set, primary screen (AID 588685;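 active = differentiation response of at least 50%, scaled between solvent and reference control, from cells with both markers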;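 note: compound exposure lasts four days before antibody staining and flow analysis; 0% = DMSO wells and 100% = 5 µM fulvestrant positive control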). The note with it: stronger effect = higher value, normalized: vehicle 0, fulvestrant 100.

Results filed as inconclusive are left out. The source made the active and inactive calls. Cut-off read from the data, not from the text of the source, unless noted: active = percent of DMSO control GFP below about 86%; inactive = the rest, inconclusive results apart.

Beta-adrenergic receptor kinase 1 (Homo sapiens), sequence (P25098 whole entry, looked up): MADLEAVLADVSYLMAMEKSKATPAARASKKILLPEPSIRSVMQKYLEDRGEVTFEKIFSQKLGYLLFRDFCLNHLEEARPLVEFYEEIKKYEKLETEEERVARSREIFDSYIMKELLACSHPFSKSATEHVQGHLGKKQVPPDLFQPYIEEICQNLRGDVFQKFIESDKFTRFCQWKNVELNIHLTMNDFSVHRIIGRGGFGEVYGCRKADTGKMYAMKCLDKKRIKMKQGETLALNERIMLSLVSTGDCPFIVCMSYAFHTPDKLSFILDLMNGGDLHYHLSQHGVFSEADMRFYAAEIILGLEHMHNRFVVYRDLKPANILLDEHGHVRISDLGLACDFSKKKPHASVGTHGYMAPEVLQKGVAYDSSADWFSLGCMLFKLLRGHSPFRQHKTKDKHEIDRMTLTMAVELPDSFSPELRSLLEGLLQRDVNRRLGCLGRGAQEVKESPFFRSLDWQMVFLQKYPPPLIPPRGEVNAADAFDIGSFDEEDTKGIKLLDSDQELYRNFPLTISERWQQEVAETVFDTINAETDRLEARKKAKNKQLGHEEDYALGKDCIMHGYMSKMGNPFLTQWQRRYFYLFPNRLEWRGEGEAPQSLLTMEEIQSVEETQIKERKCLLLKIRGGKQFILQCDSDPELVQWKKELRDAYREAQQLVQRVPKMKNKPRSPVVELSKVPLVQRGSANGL

In the case of `c1cnc(N2CCN(Cc3ccc4c(c3)OCO4)CC2)nc1`, the percent of DMSO control GFP in experiment [1] was 101% (inactive). Further, the GFP response vs DMSO in experiment [2] is 101% (inactive); in experiment [4], 97% (inactive). For the same compound, the percent response of DMSO control in [3] is 102% (inactive). Besides, in [5], the GFP response, % of DMSO is 103% (inactive). The compound also came in with a double positive events in experiment [6] of 73.9%. Besides, the vesicle binding response in experiment [6] was 330% (inactive). Moreover, the values for the inhibition in experiment [7], in experiment [11] and in experiment [15] were 2.93% (inactive), 2.85% (inactive) and 2% (inactive), respectively. Further, the superoxide response (% of plate) in experiment [8] is 103% (inactive). Also, the aptamer binding inhibition in experiment [9] is -1% (inactive). For the same compound, the figures for the response in [10] and in experiment [12] were 2.78% (inactive) and 0.81% (inactive), respectively. The binding (% of control) in experiment [13] was 105% (inactive). In addition, the efflux inhibition (fraction of control) in experiment [14] is 0.235 (inactive). Moreover, the differentiation response in experiment [16] was -13.3% (inactive).

For `CC(=O)SC1CC2=CC(=O)CCC2(C)C2CCC3(C)C(CCC34CCC(=O)O4)C12` (stereo not given), the percent of DMSO control GFP in [1] was 103% (inactive). Besides, the GFP response vs DMSO in experiment [2] was 103% (inactive); in experiment [4], 109% (inactive). For the same compound, the percent response of DMSO control in experiment [3] is 107% (inactive). For the same compound, the GFP response, % of DMSO in experiment [5] is 107% (inactive). For the same compound, in experiment [6], the double positive events worked out at 64.4%. Moreover, the vesicle binding response in [6] is 247% (inactive). In addition, the inhibition in [7] was -3.57% (inactive); in experiment [11], -8.52% (inactive); in experiment [15], -3% (inactive). The superoxide response (% of plate) in experiment [8] was 98.5% (inactive). In addition, the aptamer binding inhibition in experiment [9] is 5% (inactive). For the same compound, the response in experiment [10] was -4.96% (inactive); in experiment [12] it was 1.6% (inactive). For the same compound, in experiment [13], the binding (% of control) was 100% (inactive). Also, in [14], the efflux inhibition (fraction of control) is -0.04 (inactive). In addition, the differentiation response in experiment [16] was 3.18% (inactive).

For the compound `O=C(O)c1cc2cc(Cl)cc(Cl)c2oc1=O`, in experiment [1], the percent of DMSO control GFP is 97.9% (inactive). Further, the GFP response vs DMSO in experiment [2] was 129% (inactive); in experiment [4] it was 80.9% (inactive). In addition, the percent response of DMSO control in experiment [3] was 104% (inactive). Also, the GFP response, % of DMSO in [5] is 93.1% (inactive). Further, the double positive events in experiment [6] was found to be 41.9%. In [6], the vesicle binding response is 63.6% (active). The inhibition in experiment [7] is -12.9% (inactive); in experiment [11] it was 8.6% (inactive); in experiment [15] it was 8% (inactive). In addition, the superoxide response (% of plate) in experiment [8] was 113% (inactive). In experiment [9], the aptamer binding inhibition is 7% (inactive). Further, the results for the response in experiment [10] and in experiment [12] were -14.8% (inactive) and 10.3% (inactive), respectively. In experiment [13], the binding (% of control) was 98.7% (inactive). Besides, the efflux inhibition (fraction of control) in [14] was 0.05 (inactive). Besides, the differentiation response in experiment [16] is 27.8% (inactive).

Turning to `C[C@H](CCC(=O)O)[C@H]1CC[C@H]2[C@@H]3C(=O)C[C@@H]4CC(=O)CC[C@]4(C)[C@H]3CC(=O)[C@]12C`, in [1], the percent of DMSO control GFP is 99.3% (inactive). The GFP response vs DMSO was 105% (inactive) in experiment [2] and 120% (inactive) in experiment [4]. For the same compound, the percent response of DMSO control in [3] is 101% (inactive). The GFP response, % of DMSO in experiment [5] was 119% (inactive). The same compound displayed a double positive events in experiment [6] of 57.7%. The vesicle binding response in experiment [6] was 220% (inactive). For the same compound, the results for the inhibition in experiment [7], in experiment [11] and in experiment [15] were 22.7% (inactive), 10.1% (inactive) and 0% (inactive), respectively. In experiment [8], the superoxide response (% of plate) was 95.4% (inactive). In experiment [9], the aptamer binding inhibition is 4% (inactive). For the same compound, the response is -23.4% (inactive) in experiment [10] and -2.4% (inactive) in experiment [12]. Also, the binding (% of control) in experiment [13] was 109% (inactive). The efflux inhibition (fraction of control) in experiment [14] is -0.09 (inactive). The differentiation response in experiment [16] was -11.9% (inactive).

With `COc1cccc(OCC(O)CO)c1` (stereo not given), the percent of DMSO control GFP in [1] is 97.6% (inactive). Besides, the GFP response vs DMSO in experiment [2] is 91.9% (inactive); in experiment [4], 78.6% (inactive). Besides, in [3], the percent response of DMSO control is 107% (inactive). The GFP response, % of DMSO in experiment [5] is 91.6% (inactive). Moreover, the double positive events in [6] turned out to be 58.2%. Moreover, in experiment [6], the vesicle binding response was 160% (inactive). In addition, the inhibition is 0.94% (inactive) in [7], 11.4% (inactive) in [11] and 1% (inactive) in [15]. Further, the superoxide response (% of plate) in experiment [8] was 94.9% (inactive). For the same compound, the aptamer binding inhibition in [9] was 4% (inactive). In addition, the response was 3.25% (inactive) in experiment [10] and -1.06% (inactive) in experiment [12]. The binding (% of control) in [13] was 99.9% (inactive). Moreover, the efflux inhibition (fraction of control) in experiment [14] was -0.1 (inactive). The differentiation response in experiment [16] is -4% (inactive).
